The campaign covered roughly 5,500 compounds. About 2,000 (36%) were called active. Another 18% or so got no clear call; they are omitted. No stated cut-off is given here; in the data, active means normalized growth mostly below about 0.91 (no sharp cut-off); inconclusive means no clear call, values can overlap the other calls; inactive means mostly above about 0.92. This is one part of the list.
Experiment: chemical genetic growth profiling, strain panel (AID 1159580);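 further: tested at 20 µM; growth read once vehicle control cultures reached saturation at 30 °C; 1 = growth at the plate median or of vehicle wells; lower values mean less growth of the strain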
Conditions: growth OD
[1] = S. cerevisiae deletion strains, locus YAL013W, strain DEP1, hits give low values
[2] = S. cerevisiae deletion strains, locus YAL040C, strain CLN3, hits give low values
[3] = S. cerevisiae deletion strains, locus YCL061C, strain MRC1 (second series), hits give low values
[4] = S. cerevisiae deletion strains, locus YDR150W, strain NUM1, hits give low values
[5] = S. cerevisiae deletion strains, locus YDR363W, strain ESC2, hits give low values
[6] = S. cerevisiae deletion strains, locus YER002W, strain NOP16, hits give low values
[7] = S. cerevisiae deletion strains, locus YJR075W, strain HOC1, hits give low values
[8] = S. cerevisiae deletion strains, locus YMR307W, strain GAS1, hits give low values
[9] = S. cerevisiae deletion strains, locus YNL153C, strain GIM3, hits give low values
[10] = S. cerevisiae deletion strains, locus YNL175C, strain NOP13, hits give low values
[11] = S. cerevisiae deletion strains, locus YNL197C, strain WHI3, hits give low values
[12] = S. cerevisiae deletion strains, locus YNL224C, strain SQS1, hits give low values
[13] = S. cerevisiae deletion strains, locus YOR083W, strain WHI5 (second series), hits give low values
[14] = S. cerevisiae deletion strains, locus YPL055C, strain LGE1, hits give low values
[15] = S. cerevisiae deletion strains, locus YPL241C, strain CIN2, hits give low values
[16] = S. cerevisiae deletion strains, locus YGR078C, strain PAC10, hits give low values
[17] = S. cerevisiae deletion strains, locus YNL322C, strain KRE1, hits give low values
[18] = S. cerevisiae deletion strains, locus YBR229C, strain ROT2, hits give low values
[19] = S. cerevisiae deletion strains, locus YCL061C, strain MRC1, hits give low values
[20] = S. cerevisiae deletion strains, locus YDL101C, strain DUN1, hits give low values
[21] = S. cerevisiae deletion strains, locus YDL134C, strain PPH21, hits give low values
[22] = S. cerevisiae deletion strains, locus YEL061C, strain CIN8, hits give low values
[23] = S. cerevisiae deletion strains, locus YHR030C, strain SLT2, hits give low values
[24] = S. cerevisiae deletion strains, locus YHR087W, strain rtc3, hits give low values
[25] = S. cerevisiae deletion strains, locus YJR043C, strain POL32, hits give low values
[26] = S. cerevisiae deletion strains, locus YKL190W, strain CNB1, hits give low values
[27] = S. cerevisiae deletion strains, locus YLR039C, strain RIC1, hits give low values
[28] = S. cerevisiae deletion strains, locus YLR058C, strain SHM2 (second series), hits give low values
[29] = S. cerevisiae deletion strains, locus YLR085C, strain ARP6, hits give low values
[30] = S. cerevisiae deletion strains, locus YLR262C, strain YPT6, hits give low values
[31] = S. cerevisiae deletion strains, locus YML094W, strain GIM5, hits give low values
[32] = S. cerevisiae deletion strains, locus YMR219W, strain ESC1, hits give low values
[33] = S. cerevisiae deletion strains, locus YMR263W, strain SAP30, hits give low values
[34] = S. cerevisiae deletion strains, locus YNL298W, strain CLA4 (second series), hits give low values
[35] = S. cerevisiae deletion strains, locus YNR030W, strain Alg12, hits give low values
[36] = S. cerevisiae deletion strains, locus YPR135W, strain CTF4, hits give low values
[37] = S. cerevisiae strains, strain wild type, hits give low values

Measured: normalized growth

COC1(C2=NCCN2)COc2ccccc2O1 (stereo not drawn)
inactive: [1] 1 | [2] 1.01 | [3] 1.01 | [4] 1.02 | [5] 0.995 | [6] 1 | [7] 1.01 | [8] 0.998 | S. cerevisiae deletion strains, locus YNL128W, strain TEP1, hits give low values 0.995 | [9] 1.03 | [10] 1 | [11] 1.01 | [12] 1.01 | [13] 1.02 | [14] 0.996 | [15] 1.01

Nn1nnc2ccccc21
inactive: [1] 1.01 | [2] 1.02 | [3] 1.01 | [5] 1 | [6] 1.01 | [16] 1.01 | [10] 0.991 | [11] 1.01 | [12] 0.998 | [17] 1.02 | [13] 0.998 | [14] 1.02

FC(F)(F)c1cc(NC2=NCCN=C(Nc3cc(C(F)(F)F)cc(C(F)(F)F)c3)SS2)cc(C(F)(F)F)c1
inactive: [1] 1.01 | [18] 1.01 | [19] 0.997 | [20] 0.993 | [21] 0.999 | [4] 1.04 | [22] 1 | [16] 1 | [23] 0.952 | [24] 0.997 | [25] 0.993 | [7] 0.989 | [26] 1.01 | [27] 0.977 | [28] 1.01 | [29] 0.978 | [30] 0.979 | [31] 0.975 | [32] 1 | [33] 1.02 | [8] 0.916 | [9] 1.02 | [34] 1.01 | [17] 1 | [35] 0.988 | [14] 1.05 | [15] 0.99 | [36] 0.95 | [37] 1.01

N#CCCNc1cc(C(F)(F)F)cc(C(F)(F)F)c1
inactive: [1] 0.98 | [18] 0.985 | [19] 0.96 | [20] 0.986 | [21] 0.99 | [4] 0.96 | [22] 0.975 | [16] 0.947 | S. cerevisiae deletion strains, locus YGR229C, strain SMI1, hits give low values 0.981 | [23] 0.867 | [24] 0.989 | S. cerevisiae deletion strains, locus YJL187C, strain SWE1, hits give low values 0.986 | [25] 0.97 | [26] 0.981 | [27] 0.848 | [28] 1.01 | [29] 0.837 | [30] 0.844 | [31] 0.918 | [32] 0.987 | [33] 0.991 | [8] 0.903 | [9] 0.96 | [34] 0.954 | [17] 0.957 | [35] 0.902 | [14] 0.893 | [15] 0.947 | [36] 0.801 | [37] 0.991
active: [7] 0.883

— PubChem BioAssay AID1159580 (chemical genetic matrix, 2015)
